Pf growth 48h = P. falciparum growth inhibition at 48 hours (one generation). Potency, µM (top dose mostly 28.7 µM), most hits filed as inhibitors. P. falciparum luciferase growth in erythrocytes, 48 h. AID 504832. actives 5.9% (n = 310,000)
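Cell-based growth assay: transgenic P. falciparum expressing firefly luciferase, cultured in red cells within RPMI 1640 containing 0.5% w/v Albumax, 24 mM bicarbonate and gentamycin. A drop in luciferase activity indicates inhibition.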
Pf growth 96h = P. falciparum growth inhibition at 96 hours | P. falciparum luciferase reporter growth, 96 h | Potency, µM (top dose mostly 28.7 µM), actives largely listed as inhibitors | actives 6.9% (n = 320,000) | AID 504834
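Parasite growth measured via integrated firefly luciferase reporter in P. falciparum. Infected erythrocytes at 2% hematocrit, 0.05% parasitemia final were treated 96 hours at 37 C under 5% CO2, and luminescence was read.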
AMA1 RON2 block = AMA1-RON2 (P. falciparum) interaction inhibition. AlphaScreen AMA1-biotinylated RON2 peptide binding. Potency, µM (doses to about 58.2 µM), most hits filed as inhibitors. actives 0.2% (n = 360,000). AID 720542; also: nearly all actives have a fitted effect of over 45% in size
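AMA1 (3D7) with his tag at 25 nM final met compounds first, then biotinylated RON2 peptide at 25 nM; detection used donor plus acceptor beads, 10 µg/mL apiece, read by AlphaScreen after 30 min at room temperature.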
HCV inhibitor = HCV inhibition | Huh7.5.1 HCVcc-Cre infection, luciferase reporter, 44 h | Potency, µM (titrated, usually from 41.8 µM), most hits filed as inhibitors | actives 3.4% (n = 340,000)
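Antiviral activity was scored by luciferase reporter output from cells infected with HCVcc-Cre (~0.5 moi) in presence of compound, 44 h infection period, cells seeded 1,000/well 4 h prior.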
Each line names hits and unclear results; the compound was inactive in the other large screens. Compounds with a hit are over-represented: about 11% of the library has one in this group of screens. Calls follow the shape of the dose curve; as a rule, active = well fitted curve in the direction sought with a large enough effect; inconclusive = small, poorly fitted or top-dose-only effect, or another doubt; inactive = no such curve, though single readings can be large; an effect the other way counts as inactive or inconclusive.

Cc1ccc(S(=O)(=O)N(C)C)cc1-n1c(SCC(=O)Nc2ccc(F)cc2)nc2ccccc2c1=O	Pf growth 48h 9.3µM, Pf growth 96h 9.3µM, HCV inhibitor inconclusive
O=C(Cn1ncc(Cl)c(Cl)c1=O)NC(=O)NC1CCCCC1	HCV inhibitor 0.631µM (no result: Pf growth 48h, Pf growth 96h)
Cc1cc(N/N=C/c2ccc([N+](=O)[O-])o2)nc2ccccc12	Pf growth 48h 4.7µM, Pf growth 96h 5.9µM, HCV inhibitor 10µM
Cc1ccc2nc(NC(=O)c3ccc(OCC4CCCO4)cc3)sc2c1 (stereo not given)	Pf growth 96h inconclusive, HCV inhibitor 8.9µM
Cc1ccc(S(=O)(=O)N2CCOC2C(Cl)(Cl)Cl)cc1 (stereo not given)	Pf growth 48h 8.28µM
c1cc2c(cc1-c1cnc3n1CCC3)OCCO2	HCV inhibitor 10µM (no result: Pf growth 96h)
CC1=C(C(=O)OC(C)C)C(c2ccc(C)o2)C(C(=O)OC(C)C)=C(C)N1	Pf growth 48h 10µM, Pf growth 96h inconclusive
COc1ccc(C(OCC(O)CNCCc2ccc(S(N)(=O)=O)cc2)c2ccc(OC)cc2)cc1 (stereo not given)	Pf growth 96h 11.7µM, HCV inhibitor inconclusive (no result: Pf growth 48h)
CC(C)C[C@H]1CN(CCCC[C@H]2CNC(=O)C(=O)N2CC2CCCCC2)C(=O)C(=O)N1CCc1ccccc1	none (no result: Pf growth 48h, Pf growth 96h, HCV inhibitor)
c1ccc2c(NCCc3c[nH]c4ccccc34)c3ccccc3nc2c1	Pf growth 48h 0.59µM, Pf growth 96h 3.3µM, AMA1 RON2 block inconclusive, HCV inhibitor 14µM
CN(Cc1ccccc1)C1(CNC(=O)CCC(F)(F)F)Cc2ccccc2C1	Pf growth 96h 14.7µM
Cn1nc(-c2ccc(C(=O)N3CCN(Cc4ccccc4)CC3)cc2)c2ccccc2c1=O	Pf growth 96h 13.1µM, HCV inhibitor inconclusive (no result: Pf growth 48h)
CCC1(C)Cc2nc3[nH]c(=S)n(-c4ccccc4C)c(=O)c3cc2CO1 (stereo not given)	none
COc1ccc(N2CCN(C(=O)CCc3nnc4ccc(N5CCCC5)nn34)CC2)cc1	Pf growth 48h inconclusive, Pf growth 96h 12µM
COc1ccccc1C(=O)NNC(=O)c1ccc(C)cc1	none
O=C(Oc1ccccc1)c1cc(O)c(O)c(O)c1	AMA1 RON2 block 40µM (no result: Pf growth 48h, Pf growth 96h, HCV inhibitor)
C/C(=N\NC(=O)c1ccccc1N)c1ccc(NC(=O)Cc2ccccc2)cc1	Pf growth 48h 9.28µM
c1ccc(C2c3c(ccc4ccccc34)Oc3ncn4nc(-c5ccco5)nc4c32)cc1 (stereo not given)	Pf growth 96h inconclusive, HCV inhibitor inconclusive
O=C(Nc1ccc(NC(=O)c2ccco2)cc1)c1ccco1	Pf growth 96h inconclusive
Cc1ccc(S(=O)(=O)NCCc2ccncc2)cc1[N+](=O)[O-]	Pf growth 48h inconclusive, Pf growth 96h inconclusive
O=C(CSc1ccc([N+](=O)[O-])cn1)Nc1ccccc1N1CCOCC1	Pf growth 48h inconclusive
N#CNC(=Nc1cccc(F)c1)SCc1cccc(F)c1	none
Nc1cccc2c(=O)c3ccccc3[nH]c12	Pf growth 48h 1.85µM, Pf growth 96h 1.85µM, HCV inhibitor inconclusive
Cc1cccc(NC(=S)N2CCOCC2)c1C	none
C/C(=N\NC(=S)NCCc1ccccc1)c1ccc(C)cc1	none
CNC(=S)NCc1ccc2[nH]c(C)cc2c1	none
Cc1ccccc1Nc1nc(NCc2ccco2)c2ccccc2n1	Pf growth 48h inconclusive, AMA1 RON2 block inconclusive, HCV inhibitor inconclusive
CC1CN(c2nc3c(c(=O)n(Cc4ccc(Cl)cc4)c(=O)n3C)n2C)CC(C)O1 (stereo not given)	Pf growth 48h 5.9µM, Pf growth 96h 2.3µM
COc1ccc(-c2cc(C)no2)cc1S(=O)(=O)N1CCCCC1	Pf growth 96h inconclusive
COc1ccc2cc(CN(Cc3cccs3)Cc3nnnn3Cc3ccccc3)c(=O)[nH]c2c1	Pf growth 48h 9.3µM, Pf growth 96h inconclusive
COC(=O)c1ccc(CN2CCCC(CO)(Cc3ccc(F)cc3F)C2)cc1 (stereo not given)	none
CCOc1ccc2[nH]c(=O)c(CN(Cc3cccs3)Cc3nnnn3C(C)(C)CC)cc2c1	Pf growth 48h 8.28µM
O=P(c1ccccc1)(c1ccccc1)c1cc(S(=O)(=O)O)ccc1O	none
OCCOCCNc1ncnc2c1cnn2-c1ccc(Cl)cc1	Pf growth 48h 3.3µM (no result: Pf growth 96h)
NC(=O)[C@H]1CC2(CC(c3cccc(NC(=O)[C@H]4CCC(=O)N4)c3)=NO2)CN1C(=O)c1cc([N+](=O)[O-])cc([N+](=O)[O-])c1 (stereo not given in full)	none
Cc1cc(C(=O)N/N=C/c2c(C)[nH]c3ccccc23)n[nH]1	none

Screens: PubChem, National Center for Advancing Translational Sciences (NCATS)
